Test results taken from PubChem BioAssay AID1159580 (chemical genetic matrix, 2015).
Out of some 5,500 compounds screened, about 2,000 (36%) were called active. About 18% were inconclusive and are not listed. No stated cut-off is given here; in the data, active means normalized growth mostly below about 0.91 (no sharp cut-off); inconclusive means no clear call, values can overlap the other calls; inactive means mostly above about 0.92. The list shows a part of the results.

Assay: chemical genetic growth profiling, strain panel (AID 1159580);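 further: tested at 20 µM; growth read once vehicle control cultures reached saturation at 30 °C; 1 = growth at the plate median or of vehicle wells; lower values mean less growth of the strain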
Details: growth OD

Measured: normalized growth

CC1(C)O[C@@H]2CC3C4C[C@H](F)C5=CC(=O)CC[C@]5(C)C4[C@@H](O)C[C@]3(C)[C@]2(C(=O)CO)O1 (some centres not stated)
inactive: S. cerevisiae deletion strains, locus YJR075W, strain HOC1, active compounds read low 1.01 | S. cerevisiae deletion strains, locus YKL009W, strain mrt4, active compounds read low 0.999 | S. cerevisiae deletion strains, locus YKL068W, active compounds read low 1.02 | S. cerevisiae deletion strains, locus YKL085W, strain MDH1 (second series), active compounds read low 1 | S. cerevisiae deletion strains, locus YKL085W, strain MDH1, active compounds read low 1 | S. cerevisiae deletion strains, locus YKL160W, strain elf1, active compounds read low 0.988 | S. cerevisiae deletion strains, locus YKL190W, strain CNB1, active compounds read low 1.02 | S. cerevisiae deletion strains, locus YKR001C, strain vps1, active compounds read low 1.01 | S. cerevisiae deletion strains, locus YKR026C, strain gcn3, active compounds read low 1 | S. cerevisiae deletion strains, locus YKR091W, strain srl3, active compounds read low 0.997 | S. cerevisiae deletion strains, locus YLL001W, strain dnm1, active compounds read low 0.977 | S. cerevisiae deletion strains, locus YLL026W, active compounds read low 1.01 | S. cerevisiae deletion strains, locus YLL041C, strain sdh2, active compounds read low 1.01 | S. cerevisiae deletion strains, locus YLR027C, strain aat2, active compounds read low 1.02 | S. cerevisiae deletion strains, locus YLR039C, strain RIC1, active compounds read low 1.03 | S. cerevisiae deletion strains, locus YLR058C, strain SHM2, active compounds read low 1.02 | S. cerevisiae deletion strains, locus YLR102C, strain apc9, active compounds read low 1.01 | S. cerevisiae deletion strains, locus YLR113W, strain HOG1, active compounds read low 1.02 | S. cerevisiae deletion strains, locus YLR221C, strain rsa3, active compounds read low 0.999 | S. cerevisiae deletion strains, locus YLR258W, strain gsy2, active compounds read low 1.02 | S. cerevisiae deletion strains, locus YLR262C, strain YPT6 (second series), active compounds read low 0.988 | S. cerevisiae deletion strains, locus YLR262C, strain YPT6, active compounds read low 1.04 | S. cerevisiae deletion strains, locus YLR268W, strain sec22, active compounds read low 1.01 | S. cerevisiae deletion strains, locus YLR320W, strain mms22, active compounds read low 0.985 | S. cerevisiae deletion strains, locus YLR330W, strain CHS5, active compounds read low 1.01 | S. cerevisiae deletion strains, locus YLR342W, strain FKS1 (second series), active compounds read low 0.997 | S. cerevisiae deletion strains, locus YLR342W, strain FKS1, active compounds read low 1.01 | S. cerevisiae deletion strains, locus YLR357W, strain rsc2, active compounds read low 0.968 | S. cerevisiae deletion strains, locus YLR370C, strain arc18, active compounds read low 1 | S. cerevisiae deletion strains, locus YLR371W, strain rom2, active compounds read low 1 | S. cerevisiae deletion strains, locus YLR384C, strain iki3, active compounds read low 0.986 | S. cerevisiae deletion strains, locus YLR418C, strain cdc73, active compounds read low 1.01 | S. cerevisiae deletion strains, locus YML016C, strain PPZ1, active compounds read low 1.01 | S. cerevisiae deletion strains, locus YML032C, strain rad52, active compounds read low 0.996 | S. cerevisiae deletion strains, locus YML120C, strain ndi1, active compounds read low 1.01 | S. cerevisiae deletion strains, locus YML124C, strain tub3, active compounds read low 1.01 | S. cerevisiae deletion strains, locus YMR058W, strain fet3, active compounds read low 1.02 | S. cerevisiae deletion strains, locus YMR078C, strain ctf18, active compounds read low 1.01 | S. cerevisiae deletion strains, locus YMR125W, strain sto1, active compounds read low 1.02 | S. cerevisiae deletion strains, locus YMR129W, active compounds read low 1.02 | S. cerevisiae deletion strains, locus YMR205C, strain PFK2, active compounds read low 1.01 | S. cerevisiae deletion strains, locus YMR223W, strain ubp8, active compounds read low 0.993 | S. cerevisiae deletion strains, locus YMR231W, strain pep5, active compounds read low 1 | S. cerevisiae deletion strains, locus YMR263W, strain SAP30, active compounds read low 1.02 | S. cerevisiae deletion strains, locus YMR307W, strain GAS1, active compounds read low 1.01 | S. cerevisiae deletion strains, locus YNL067W, strain RPL9B, active compounds read low 1.01 | S. cerevisiae deletion strains, locus YNL071W, strain lat1, active compounds read low 1.01 | S. cerevisiae deletion strains, locus YNL128W, strain TEP1, active compounds read low 1.02 | S. cerevisiae deletion strains, locus YNL153C, strain GIM3, active compounds read low 1.01 | S. cerevisiae deletion strains, locus YNL183C, strain NPR1, active compounds read low 0.931 | S. cerevisiae deletion strains, locus YNL209W, strain ssb2, active compounds read low 0.999 | S. cerevisiae deletion strains, locus YNL233W, strain BNI4, active compounds read low 1.01 | S. cerevisiae deletion strains, locus YNL248C, strain rpa49, active compounds read low 0.987 | S. cerevisiae deletion strains, locus YNL250W, strain rad50, active compounds read low 1 | S. cerevisiae deletion strains, locus YNL271C, strain bni1, active compounds read low 1.01 | S. cerevisiae deletion strains, locus YNL298W, strain CLA4, active compounds read low 1 | S. cerevisiae deletion strains, locus YNL307C, strain MCK1, active compounds read low 1.01 | S. cerevisiae deletion strains, locus YNL322C, strain KRE1 (second series), active compounds read low 0.993 | S. cerevisiae deletion strains, locus YNL322C, strain KRE1, active compounds read low 1.02 | S. cerevisiae deletion strains, locus YNR049C, strain mso1, active compounds read low 1 | S. cerevisiae deletion strains, locus YNR052C, strain pop2, active compounds read low 0.999 | S. cerevisiae deletion strains, locus YOL006C, strain TOP1, active compounds read low 1.04 | S. cerevisiae deletion strains, locus YOL012C, strain htz1 0.952 | S. cerevisiae deletion strains, locus YOL147C, strain pex11, active compounds read low 1.01 | S. cerevisiae deletion strains, locus YOR001W, strain rrp6, active compounds read low 1 | S. cerevisiae deletion strains, locus YOR061W, strain CKA2, active compounds read low 1.01 | S. cerevisiae deletion strains, locus YOR069W, strain VPS5, active compounds read low 1.01 | S. cerevisiae deletion strains, locus YOR070C, strain gyp1, active compounds read low 1.01 | S. cerevisiae deletion strains, locus YOR080W, strain dia2, active compounds read low 1.02 | S. cerevisiae deletion strains, locus YOR083W, strain WHI5, active compounds read low 0.946 | S. cerevisiae deletion strains, locus YOR106W, strain vam3, active compounds read low 1.01 | S. cerevisiae deletion strains, locus YOR136W, strain idh2, active compounds read low 0.994 | S. cerevisiae deletion strains, locus YOR144C, strain elg1, active compounds read low 1 | S. cerevisiae deletion strains, locus YOR184W, strain ser1, active compounds read low 1 | S. cerevisiae deletion strains, locus YOR231W, strain MKK1, active compounds read low 1.03 | S. cerevisiae deletion strains, locus YOR265W, strain rbl2, active compounds read low 1.01 | S. cerevisiae deletion strains, locus YOR270C, strain vph1, active compounds read low 1.03 | S. cerevisiae deletion strains, locus YOR290C, strain snf2, active compounds read low 1.01 | S. cerevisiae deletion strains, locus YOR316C, strain cot1, active compounds read low 1.01 | S. cerevisiae deletion strains, locus YPL051W, strain arl3, active compounds read low 1.01 | S. cerevisiae deletion strains, locus YPL055C, strain LGE1, active compounds read low 1.04 | S. cerevisiae deletion strains, locus YPL078C, strain atp4, active compounds read low 1.01 | S. cerevisiae deletion strains, locus YPL106C, strain sse1, active compounds read low 0.973 | S. cerevisiae deletion strains, locus YPL240C, strain hsp82, active compounds read low 1 | S. cerevisiae deletion strains, locus YPL241C, strain CIN2, active compounds read low 0.962 | S. cerevisiae deletion strains, locus YPL256C, strain CLN2, active compounds read low 1.03 | S. cerevisiae deletion strains, locus YPR119W, strain clb2, active compounds read low 1 | S. cerevisiae deletion strains, locus YPR141C, strain kar3, active compounds read low 1.01 | S. cerevisiae deletion strains, locus YPR163C, strain tif3, active compounds read low 1 | S. cerevisiae deletion strains, locus YPR167C, strain met16, active compounds read low 1 | S. cerevisiae deletion strains, strain wtn01, active compounds read low 1.01 | S. cerevisiae strains, strain wild type, active compounds read low 1.02
